Experimental findings from PubChem BioAssay (NCATS) are described below.

Results filed as inconclusive are left out. Activity calls are given as the source filed them. Unless noted, calls come from the whole dose curve; as a rule, active = well fitted curve in the direction sought with a large enough effect; inconclusive = small, poorly fitted or top-dose-only effect, or another doubt; inactive = no such curve, though single readings can be large; an effect the other way counts as inactive or inconclusive.

Assay [1] is described as follows: qHTS Assay for Lipid Storage Modulators (AID 1519; calls by dose curve). To be noted: Drosophila S3 cells, BODIPY lipid droplet/cell ratio, laser cytometry, cells loaded with oleic acid. In outline: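 Cells seeded at 5,000 per well were treated with compounds over a concentration series and loaded with oleic acid (400 uM, as added). Lipid droplet fluorescence (488 nm excitation, 500-530 nm channel) was read by laser-scanning cytometry and normalized to 20 uM Triacsin C.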
In general terms: qHTS replaces the single test concentration by a dilution series.

Another assay has as its target Furin (Homo sapiens) (UniProt P09958). Put plainly: Furin counterscreen qHTS for Zika virus inhibitors (AID 1347149).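 Note: purified recombinant full-length human furin enzyme at 5 nM; fluorescence gain from furin cutting a BOC-RVRR-AMC peptide substrate over 15 min; top concentration of the series differs between compounds; plate controls were no-inhibitor control for no effect and no-enzyme control for full effect; nearly all actives have a fitted effect of over 70% in size.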 In outline:
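Counterscreen measures cleavage of 2 microM BOC-RVRR-AMC, below its ~15 microM Km, by 5 nM full-length human furin at pH 7.0 after a 15-min compound preincubation. Inhibition derives from the 15-min fluorescence increase at 37C.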
Background: Counterscreens check selectivity or assay interference.

For assay [2], the system named is Zika virus NS2B-NS3 protease (unlinked). The assay is described as follows: Optimization of GU AMC qHTS for Zika virus inhibitors: Unlinked NS2B-NS3 protease assay (AID 1347151).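 Note: 0% = no-inhibitor control and -100% = no-enzyme control; nearly all actives have a fitted effect of over 80% in size.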 In a few lines:
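Fluorescence read-out (340 nm ex / 450 nm em) of AMC peptide cleavage, taken immediately and after 15 min at room temperature (~20% conversion). Enzyme was the unlinked NS2B–NS3 complex at 25 nM in Tris pH 8.0 buffer.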

Assay [3] in a line: Vero cells viability qHTS for Zika virus inhibitors (AID 1347167). Note: % is set by controls: 0 for no effect and ±100 for the full control effect. In a few lines: (§1)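 qHTS titration; 24-48 h compound exposure, 37 degrees C/5% CO2; DMEM, 4% FBS; CellTiter Glo ATP luminescence.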
Assay [4] can be described thus: Tertiary RLuc qRT-PCR qHTS assay for Zika virus inhibitors (AID 1347169). Note: nearly all actives have a fitted effect of over 55% in size. Note: potency is the fitted concentration of half-maximal effect. In a few lines:
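Luminescence read-out: live-cell Renilla luciferase substrate applied to infected Vero cells, signal measured after 1-1.5 hrs. Cells had received compound before ZIKV-RLuc (Cambodian strain, MOI 1-2) infection and were incubated 48-72 hrs at 37 degrees C.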
A general note: Quantitative PCR measures a nucleic acid by following its amplification.

The nature of assay [5]: NFAT Signaling Pathway (AID 444; active = well fitted curve in either direction with a large enough effect, not every such curve was filed as active;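 note: carbachol stimulus at about its EC50 of 1 µM final; % is set by controls: 0 for no effect and ±100 for the full control effect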). To be noted: Jurkat NFAT-bla M1, carbachol, beta-lactamase ratio, 5 h; at 38 µM (top of the series). In outline:
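Jurkat cells with NFAT-driven β-lactamase reporter and co-expressed M1 receptor, stimulated with carbachol (final 1 uM, ~EC50), compound titration, 5 h at 37 °C. CCF4 loaded 1 h at RT; 460/530 nm ratio gave %activity and AC50.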

Assay [6] is described as follows: Stat Signaling Pathway (AID 446; active = well fitted curve in either direction with a large enough effect, not every such curve was filed as active;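 note: ME-180 cervical cancer cells given 40 pM IL-6 alongside compound; SIE-controlled beta-lactamase reporter measured as 460/530 nm FRET emission ratio; % is set by controls: 0 for no effect and ±100 for the full control effect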). In outline:
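Compound effects on IL-6-induced STAT reporter activity were measured in ME-180 cells. After overnight culture, cells were co-treated with 40 pM IL-6 for 5 hrs before beta-lactamase substrate loading at room temperature.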

For assay [7], the target named is Glucocorticoid receptor (Homo sapiens) (UniProt P04150). The assay is described as follows: GR-GFP Redistribution (AID 450;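 active = compounds whose dose series gives a full or clear partial fitted curve of increased nuclear translocation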; note: potency is the fitted concentration of half-maximal effect). Conditions: U2OS GR-GFP nuclear translocation, laser cytometry, 2 h.
Assay [8] has the same target. The assay is described as follows: GR-EFC Redistribution (AID 451; calls by dose curve; note: potency is the fitted concentration of half-maximal effect). Conditions: CHO-K1 GR-EFC translocation, beta-gal luminescence, 2 h. In outline:
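CHO-K1 cells expressing nuclear EA and GR-ED fragments of b-gal; compounds titrated up to 46 uM final, 2 h at 37 C. GR nuclear translocation read as complemented b-gal luminescence after 1 h RT detection.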

In assay [9] the target is Mitogen-activated protein kinase 10 (Mus musculus) (UniProt Q61831). The assay is described as follows: JNK3 AlphaScreen Assay (AID 530; active = well fitted curve in either direction with a large enough effect, not every such curve was filed as active;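 note: kinase came from lysate of stimulated human HepG2 cells; signal reports phosphorylation of biotinylated GST-cJun 1-79 at Ser73 with 10 µM ATP; % is set by controls: 0 for no effect and ±100 for the full control effect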). In a few lines:
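HepG2 lysate (IL-1b/TNFa pre-activated) + biotin-GST-cJun 1-79 + anti-pSer73 cJun; cpd titration, 15 min RT; ATP 10 uM start; Tris pH 7.6, MgCl2, DTT, vanadate; beads in EDTA buffer; AlphaScreen.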

Assay [10] deals with 3',5'-cyclic-AMP phosphodiesterase 4B (Homo sapiens) (UniProt Q07343). Put plainly: qHTS Assay for Inhibitors of PDE-IV (AID 607; active = well fitted activation curve with a large enough effect in the main read-out, with a control signal flat, not every such curve was filed as active; note: % of control where 0% means no effect). In outline: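 ACTOne HEK293 cells carry a modified cAMP-gated CNG channel and express endogenous PDE4; plated 1000 cells/well, compounds up to 22.9 uM final. Membrane-potential dye fluorescence (ex 535/em 590) was read; parental cells received 10 uM forskolin + 100 uM RO 20-1724.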

Assay [11] has as its target Guanine nucleotide-binding protein G(i) subunit alpha-1 (Homo sapiens) (UniProt P63096). Put plainly: qHTS Assay for Inhibitors of RGS12 GoLoco Motif Activity (Green Fluorophore) (AID 879).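 Note: 0% = labeled peptide with Gαi1 and full inhibition = labeled peptide alone without protein; negative values mean loss of peptide binding seen as reduced polarization.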 In a few lines: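 A drop in FITC polarization marked displacement of the FITC-tagged RGS12 GoLoco peptide (10 nM) from Gαi1 (50 nM). Compounds were incubated 10 min at room temperature in Tris pH 7.5 buffer containing 150 mM NaCl, 0.1 mM GDP and 0.05% NP40; unlabeled peptide titration served as control.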

The target in assay [12] is Cytochrome P450 3A4 (Homo sapiens) (UniProt P08684). The assay is described as follows: qHTS Assay for Activators of Cytochrome P450 3A4 (AID 885). Note: nearly all actives have a fitted effect of over 65% in size. In a few lines: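 CYP3A4 activity: Luciferin-PPXE O-dealkylation, 25uM substrate, 200mM KPO4, RT throughout. Read-out is luciferase luminescence; higher values reflect activation.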
In assay [13] the target is Muscarinic acetylcholine receptor M1 (Rattus norvegicus) (UniProt P08482). The assay is described as follows: qHTS Assay for Antagonists of Acetylcholine Muscarinic M1 Receptor: Kinetic Measurement of Intracellular Calcium Response (AID 943). Note: nearly all actives have a fitted effect of over 75% in size. In outline: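 Read-out: peak over basal Fluo-4 fluorescence, kinetic at 1 Hz for 4 min after EC80 carbachol (100 nM final). Rat M1-CHO cells, dye loaded 1 h at 37C, compound added 10 min before agonist.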

For assay [14] the target is unchanged. The assay is described as follows: qHTS Assay for Antagonists of Acetylcholine Muscarinic M1 Receptor: Measurement of IP-One Response (AID 944). Note: nearly all actives have a fitted effect of over 75% in size. In outline:
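Read-out: HTRF competition between d2-IP1 and Eu-cryptate anti-IP1 antibody, emission 620 and 665 nm. Stimulus was carbachol, EC80 (200 nM), for 30 min in M1-CHO cells (rat receptor), after 10 min compound pre-treatment.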

For assay [15], the target named is Pyruvate kinase (Leishmania mexicana) (UniProt Q27686). Put plainly: qHTS Validation Assay for Inhibitors of Leishmania Mexicana Pyruvate Kinase (AID 945).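 Note: 0% = DMSO only neutral control wells.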 In outline: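 Purified LmPYK (E451W mutant, 0.2 nM) was incubated 1 h at room temperature with 0.5 mM PEP and 0.1 mM ADP in 50 mM imidazole pH 7.2, 50 mM KCl, 7 mM MgCl2; ATP formed was read by PKLight luminescence, normalized to DMSO wells.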

Assay [16] concerns the target Pyruvate kinase PKM (Homo sapiens) (UniProt P14618). Put plainly: qHTS Assay for Activators of Human Muscle Pyruvate Kinase (AID 954; active = well fitted curve in the direction sought with a large enough effect, not every such curve was filed as active;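 note: 0% = uninhibited enzyme and -100% = no enzyme or full thiadiazolimine inhibition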). In a few lines: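 A coupled luminescent readout tracked ATP made from ADP by purified PKM2. Final conditions included 0.1 nM enzyme, PEP and ADP at 0.5 and 0.1 mM, pH 7.2 imidazole buffer with BSA, and a one-hour room-temperature reaction.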

Assay [17] concerns the target Alpha-galactosidase (Coffea arabica) (UniProt Q42656). Put plainly: Counterscreen for Glucocerebrosidase Inhibitors: qHTS Assay for Coffee Bean alpha-Galactosidase at pH 4.5 (AID 957).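 Note: plate controls were enzyme alone for no effect and no enzyme for full effect.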 In outline:
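Fluorogenic read-out: 4-methylumbelliferone at Ex 365/Em 440 nm after NaOH/glycine stop (pH 10). Enzyme 2 nM, 4-MU-alpha-galactoside 80 uM, citrate buffer pH 4.5, 20 min RT; normalized to no-enzyme and enzyme controls.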

The target in assay [18] is Alpha-galactosidase A (Homo sapiens) (UniProt P06280). Put plainly: Counterscreen for Glucocerebrosidase Inhibitors: qHTS Assay for Human alpha-Galactosidase at pH 4.5 (AID 992). Note: 0% is about no effect. In a few lines:
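Citrate buffer pH 4.5, Tween-20 0.005%. Enzyme 2 nM, substrate 80 uM, 20 min RT. Stop pH 10. Fluorescence Ex 365/Em 440. AC50 by Hill fit.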

The target in assay [19] is alpha-glucosidase (Oryza sativa, rice) (UniProt Q653V4). Put plainly: Counterscreen for Glucocerebrosidase Inhibitors: qHTS Assay for Rice alpha-Glucosidase at pH 5.0 (AID 997).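 Note: 0% = full activity with enzyme and -100% = basal without enzyme.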 In outline:
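Endpoint fluorogenic assay at pH 5.0: compounds (0.7 nM to 77 uM) titrated against 4 nM rice enzyme and 400 uM 4-MU-alpha-glucoside for 20 min at room temperature; NaOH/glycine stop, read ex 365/em 440 nm, Hill-fitted AC50.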

For assay [20], the target named is Alpha-galactosidase (Coffea arabica) (UniProt Q42656). The assay is described as follows: Counterscreen for Glucocerebrosidase Inhibitors: qHTS Assay for Coffee Bean alpha-Galactosidase at pH 5.9 (AID 998).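 Note: plate controls were uninhibited enzyme for no effect and no-enzyme basal signal for full effect.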 In outline:
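Enzyme 2 nM + cpd (0.7 nM–77 uM titration) + 4-MU-alpha-Gal 80 uM, pH 5.9 citrate/Tween-20, RT 20 min, NaOH/glycine stop pH 10, fluor 365/440. Normalized to no-enzyme and full-activity controls; Hill-fit AC50.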

The target in assay [21] is DNA dC->dU-editing enzyme APOBEC-3G (Homo sapiens) (UniProt Q9HC16). Put plainly: qHTS for inhibitors of Vif-A3G interactions: Validation (AID 588379). Note: 0% is about no effect. In a few lines:
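Yellow fluorescence (Ex 488, Em 500-530) of Vif-coexpressing HeLa A3G-eYFP cells, scanned by Acumen cytometer, reports blocked A3G degradation. Cells plated at 700/well overnight at 37 deg C before compound addition, then a further overnight compound incubation at 37 deg C.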

For assay [22], the system named is Zika virus NS2B-NS3 protease (linked construct). Put plainly: Confirmatory screen NINDS AMC qHTS for Zika virus inhibitors (AID 1347152).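 Note: AMC fluorescence gain from cleaved Bz-Nle-KRR-AMC substrate over 15 min; top concentration of the series differs between compounds; 0% = no-inhibitor control and -100% = no-enzyme control; nearly all actives have a fitted effect of over 70% in size.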 In outline:
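Linked NS2B-NS3 1 nM, Tris pH 8.0/0.01% Tween 20; cpd 15 min RT dark; + Nle-KRR-AMC 10 µM (Km 18.3 µM); read 0 and 15 min, 340/450 nm; %inh vs controls, 4-param Hill.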

For assay [23], the system named is Zika virus NS2B-NS3 protease (unlinked complex). The assay is described as follows: Confirmatory screen GU AMC qHTS for Zika virus inhibitors (AID 1347153).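 Note: percent inhibition with 0% = no inhibitor control and 100% = no enzyme control; nearly all actives have a fitted effect of over 70% in size.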 In outline: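 Noncovalent NS2B hydrophilic domain/NS3 protease complex (25 nM) in 10 mM Tris-HCl pH 8.0, 0.01% Tween 20 was preincubated 15 min at room temperature with compounds. Then 10 µM AMC substrate (Km 18.3 µM) was added; fluorescence was read over 15 min and fitted to a 4-parameter Hill equation.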

Assay [24] can be described thus: Confirmatory screen NINDS Rhodamine qHTS for Zika virus inhibitors (AID 1347161).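 Note: purified Zika NS2B-NS3 protease with linked NS2B cofactor domain and Rhodamine110 peptide substrate; plate controls were no-inhibitor control for no effect and no-enzyme control for full effect; nearly all actives have a fitted effect of over 60% in size.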 In outline:
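Each compound, titrated, sat 15 min with 25 nM linked protease before 1.5 microM Rhodamine110 substrate went in. Fluorescence gain over the next 15 min, in pH 8.0 Tris with Tween 20, gave Hill-fitted curves.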

A short description of assay [25]: HepG2 cells viability qHTS for Zika virus inhibitors (AID 1347168). Note: % is set by controls: 0 for no effect and ±100 for the full control effect. In outline: as §1
Assay [26] is described as follows: Primary qHTS for small molecule stabilizers of the endoplasmic reticulum resident proteome: Secreted ER Calcium Modulated Protein (SERCaMP) assay (AID 1508630). Note: % is set by controls: 0 for no effect and ±100 for the full control effect. In a few lines: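 The SH-SY5Y reporter protocol was run at 3 concentrations up to 38.3 uM (primary) or 11 concentrations (follow-up): 16 h compound, 100 nM thapsigargin for 4 h, then extracellular luciferase luminescence.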

Glucocorticoid receptor (Homo sapiens), sequence (P04150 whole entry, looked up): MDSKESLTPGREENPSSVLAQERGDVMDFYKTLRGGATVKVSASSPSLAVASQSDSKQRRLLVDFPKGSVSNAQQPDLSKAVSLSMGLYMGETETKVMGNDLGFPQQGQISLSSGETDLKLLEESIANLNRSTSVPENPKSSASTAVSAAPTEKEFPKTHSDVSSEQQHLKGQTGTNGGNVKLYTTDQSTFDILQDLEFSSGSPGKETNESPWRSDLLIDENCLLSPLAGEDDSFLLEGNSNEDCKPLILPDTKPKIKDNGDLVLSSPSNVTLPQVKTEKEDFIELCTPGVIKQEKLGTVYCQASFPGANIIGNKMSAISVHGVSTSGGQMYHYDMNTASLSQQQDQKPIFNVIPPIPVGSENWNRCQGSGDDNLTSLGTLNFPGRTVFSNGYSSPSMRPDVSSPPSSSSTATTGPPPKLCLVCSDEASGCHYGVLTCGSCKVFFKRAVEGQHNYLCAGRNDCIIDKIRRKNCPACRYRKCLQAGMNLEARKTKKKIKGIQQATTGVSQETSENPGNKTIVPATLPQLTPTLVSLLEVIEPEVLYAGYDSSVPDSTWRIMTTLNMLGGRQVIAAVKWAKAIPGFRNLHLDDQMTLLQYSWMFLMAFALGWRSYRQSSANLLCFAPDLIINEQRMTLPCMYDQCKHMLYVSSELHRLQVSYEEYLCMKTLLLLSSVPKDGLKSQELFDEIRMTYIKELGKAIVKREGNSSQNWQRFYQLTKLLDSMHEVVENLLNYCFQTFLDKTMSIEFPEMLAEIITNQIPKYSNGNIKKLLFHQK
Alpha-galactosidase (Coffea arabica), sequence (Q42656 whole entry, looked up): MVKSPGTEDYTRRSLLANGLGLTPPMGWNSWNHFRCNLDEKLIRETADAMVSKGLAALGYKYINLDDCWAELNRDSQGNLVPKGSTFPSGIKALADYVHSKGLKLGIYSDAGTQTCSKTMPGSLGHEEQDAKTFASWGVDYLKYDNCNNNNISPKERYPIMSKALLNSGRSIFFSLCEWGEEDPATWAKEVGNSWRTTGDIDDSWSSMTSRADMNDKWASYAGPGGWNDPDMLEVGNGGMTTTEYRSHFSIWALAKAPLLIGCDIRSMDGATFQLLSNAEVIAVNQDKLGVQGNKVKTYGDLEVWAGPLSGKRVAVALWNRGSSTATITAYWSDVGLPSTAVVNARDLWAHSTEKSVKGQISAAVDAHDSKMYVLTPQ
Furin (Homo sapiens), sequence (P09958 whole entry, looked up): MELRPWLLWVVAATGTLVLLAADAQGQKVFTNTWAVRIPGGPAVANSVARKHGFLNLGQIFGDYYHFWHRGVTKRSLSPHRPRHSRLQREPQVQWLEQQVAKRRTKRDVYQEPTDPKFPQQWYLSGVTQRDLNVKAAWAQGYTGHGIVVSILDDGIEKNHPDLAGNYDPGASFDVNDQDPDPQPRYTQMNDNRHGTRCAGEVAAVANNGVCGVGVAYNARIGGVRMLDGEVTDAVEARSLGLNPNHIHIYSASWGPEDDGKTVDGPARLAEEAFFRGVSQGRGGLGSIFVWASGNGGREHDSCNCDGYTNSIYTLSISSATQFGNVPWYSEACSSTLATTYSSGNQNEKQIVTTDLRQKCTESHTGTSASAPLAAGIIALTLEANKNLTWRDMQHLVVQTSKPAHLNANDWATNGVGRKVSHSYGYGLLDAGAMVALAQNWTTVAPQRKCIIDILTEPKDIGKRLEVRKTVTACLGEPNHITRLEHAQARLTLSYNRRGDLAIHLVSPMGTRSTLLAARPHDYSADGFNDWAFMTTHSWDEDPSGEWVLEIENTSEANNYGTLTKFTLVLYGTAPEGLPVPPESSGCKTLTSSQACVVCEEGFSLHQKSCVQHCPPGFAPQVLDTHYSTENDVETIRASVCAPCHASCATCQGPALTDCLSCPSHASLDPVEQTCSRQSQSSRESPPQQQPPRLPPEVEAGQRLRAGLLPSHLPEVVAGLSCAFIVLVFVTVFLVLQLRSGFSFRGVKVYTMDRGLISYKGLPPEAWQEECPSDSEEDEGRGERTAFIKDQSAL
Muscarinic acetylcholine receptor M1 (Rattus norvegicus), sequence (P08482 whole entry, looked up): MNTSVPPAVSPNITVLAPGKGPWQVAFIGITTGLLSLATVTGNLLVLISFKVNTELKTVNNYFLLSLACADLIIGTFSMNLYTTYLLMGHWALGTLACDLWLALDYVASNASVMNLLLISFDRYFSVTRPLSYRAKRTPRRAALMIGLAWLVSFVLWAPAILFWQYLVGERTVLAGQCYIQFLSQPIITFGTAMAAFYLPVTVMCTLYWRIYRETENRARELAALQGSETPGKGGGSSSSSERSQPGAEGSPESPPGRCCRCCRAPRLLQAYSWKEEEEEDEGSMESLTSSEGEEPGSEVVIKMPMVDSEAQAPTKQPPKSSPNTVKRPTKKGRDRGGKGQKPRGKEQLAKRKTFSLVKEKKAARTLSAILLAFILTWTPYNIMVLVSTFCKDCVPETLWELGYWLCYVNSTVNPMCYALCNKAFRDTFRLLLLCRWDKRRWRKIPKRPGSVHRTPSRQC
Pyruvate kinase PKM (Homo sapiens), sequence (P14618 whole entry, looked up): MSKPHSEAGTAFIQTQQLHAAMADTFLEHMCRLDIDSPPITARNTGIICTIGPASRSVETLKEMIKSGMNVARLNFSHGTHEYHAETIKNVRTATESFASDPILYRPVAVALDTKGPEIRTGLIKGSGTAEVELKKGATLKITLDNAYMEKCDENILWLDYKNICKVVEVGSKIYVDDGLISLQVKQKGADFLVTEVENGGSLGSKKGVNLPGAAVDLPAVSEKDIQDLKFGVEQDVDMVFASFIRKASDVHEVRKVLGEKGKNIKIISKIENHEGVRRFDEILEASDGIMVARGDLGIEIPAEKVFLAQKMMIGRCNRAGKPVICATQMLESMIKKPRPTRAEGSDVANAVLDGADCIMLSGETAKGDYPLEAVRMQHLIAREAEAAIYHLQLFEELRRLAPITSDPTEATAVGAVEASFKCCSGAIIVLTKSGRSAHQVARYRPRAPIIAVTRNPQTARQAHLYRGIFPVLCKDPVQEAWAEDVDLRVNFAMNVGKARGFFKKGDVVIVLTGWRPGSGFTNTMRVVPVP
Cytochrome P450 3A4 (Homo sapiens), sequence (P08684 whole entry, looked up): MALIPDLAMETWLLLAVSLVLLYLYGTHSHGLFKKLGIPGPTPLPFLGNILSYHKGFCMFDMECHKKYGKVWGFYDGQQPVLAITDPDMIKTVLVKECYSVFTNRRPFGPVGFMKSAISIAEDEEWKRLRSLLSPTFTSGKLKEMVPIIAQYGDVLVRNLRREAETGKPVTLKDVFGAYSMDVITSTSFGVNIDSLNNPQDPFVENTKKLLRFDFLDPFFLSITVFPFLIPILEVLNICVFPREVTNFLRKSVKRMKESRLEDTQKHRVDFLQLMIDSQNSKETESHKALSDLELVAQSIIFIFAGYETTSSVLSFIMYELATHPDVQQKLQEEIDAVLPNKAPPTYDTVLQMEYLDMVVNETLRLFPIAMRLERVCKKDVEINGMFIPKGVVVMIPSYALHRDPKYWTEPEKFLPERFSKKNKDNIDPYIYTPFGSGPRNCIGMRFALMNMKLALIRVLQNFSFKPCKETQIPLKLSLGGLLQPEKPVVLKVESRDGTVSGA
3',5'-cyclic-AMP phosphodiesterase 4B (Homo sapiens), sequence (Q07343 whole entry, looked up): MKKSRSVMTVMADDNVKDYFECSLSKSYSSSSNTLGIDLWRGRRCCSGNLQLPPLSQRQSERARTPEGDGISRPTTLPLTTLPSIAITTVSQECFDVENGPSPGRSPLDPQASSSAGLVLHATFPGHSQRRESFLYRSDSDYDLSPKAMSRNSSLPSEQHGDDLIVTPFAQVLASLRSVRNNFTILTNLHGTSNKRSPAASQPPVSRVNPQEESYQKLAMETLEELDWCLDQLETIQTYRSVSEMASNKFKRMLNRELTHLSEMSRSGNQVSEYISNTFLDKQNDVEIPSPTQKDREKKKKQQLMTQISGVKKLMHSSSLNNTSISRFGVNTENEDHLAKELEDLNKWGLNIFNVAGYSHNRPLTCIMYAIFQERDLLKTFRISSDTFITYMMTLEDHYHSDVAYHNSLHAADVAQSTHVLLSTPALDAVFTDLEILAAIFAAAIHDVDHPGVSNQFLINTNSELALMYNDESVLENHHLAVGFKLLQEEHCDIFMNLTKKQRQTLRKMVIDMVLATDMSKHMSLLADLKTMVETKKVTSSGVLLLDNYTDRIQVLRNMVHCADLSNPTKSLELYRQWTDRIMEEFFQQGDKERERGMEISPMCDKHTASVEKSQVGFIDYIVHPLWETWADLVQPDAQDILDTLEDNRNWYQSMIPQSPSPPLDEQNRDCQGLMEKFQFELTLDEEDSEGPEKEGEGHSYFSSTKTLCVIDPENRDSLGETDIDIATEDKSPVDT
Alpha-galactosidase A (Homo sapiens), sequence (P06280 whole entry, looked up): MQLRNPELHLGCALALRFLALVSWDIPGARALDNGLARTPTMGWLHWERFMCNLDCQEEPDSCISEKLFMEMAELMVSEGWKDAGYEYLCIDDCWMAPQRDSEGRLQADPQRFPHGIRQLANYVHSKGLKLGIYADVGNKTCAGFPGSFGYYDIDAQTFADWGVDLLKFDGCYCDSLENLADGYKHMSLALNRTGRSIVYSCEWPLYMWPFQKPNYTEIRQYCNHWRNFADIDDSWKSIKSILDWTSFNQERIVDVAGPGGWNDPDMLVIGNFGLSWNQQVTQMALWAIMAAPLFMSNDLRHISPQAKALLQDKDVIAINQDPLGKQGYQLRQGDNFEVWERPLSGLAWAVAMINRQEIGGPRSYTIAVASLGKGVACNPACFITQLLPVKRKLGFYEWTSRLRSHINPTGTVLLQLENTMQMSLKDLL
Guanine nucleotide-binding protein G(i) subunit alpha-1 (Homo sapiens), sequence (P63096 whole entry, looked up): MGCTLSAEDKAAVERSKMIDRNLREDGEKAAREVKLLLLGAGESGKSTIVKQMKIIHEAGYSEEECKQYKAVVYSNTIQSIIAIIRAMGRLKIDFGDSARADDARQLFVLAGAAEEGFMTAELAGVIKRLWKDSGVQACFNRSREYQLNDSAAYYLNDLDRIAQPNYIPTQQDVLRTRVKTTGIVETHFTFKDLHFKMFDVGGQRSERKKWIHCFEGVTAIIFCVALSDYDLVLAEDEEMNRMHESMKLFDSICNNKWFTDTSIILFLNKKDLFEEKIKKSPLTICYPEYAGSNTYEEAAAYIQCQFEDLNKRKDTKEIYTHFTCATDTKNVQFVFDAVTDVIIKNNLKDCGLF

Consider `CC1O[C@@H](O[C@@H]2C(O)C[C@H](O[C@@H]3C(O)C[C@@H](OC4CC[C@@]5(C)C6CC[C@]7(C)C(C8=CC(=O)OC8)CC[C@@]7(O)C6CC[C@@H]5C4)OC3C)OC2C)CC(O)[C@H]1O` (some centres not stated), for which the activity change, negative = inhibition in assay [1] (at 57.5 µM (top of the series)) was 3.23% (inactive). In addition, the max response was determined as 20.2% in assay [1] (measured here: cell count channel max response) and 25.7% in [1] (measured here: lipid channel max response). Moreover, the Potency result (with Furin (Homo sapiens); in [3]) was “inactive” throughout. Moreover, the result in assay [2] was inactive. Moreover, the Potency in assay [4] is 0.208 µM (active).
With `CN(C(=O)Cc1ccc(Cl)c(Cl)c1)[C@@H](CN1CCCC1)c1cccc(OCC(=O)O)c1`, the activity change, negative = inhibition in [5] is 9.54% (inactive). The compound was called inactive in [6], in [9], in assay [11], in [15], in [16] and in assay [17]. Also, the compound was classed as inactive in assay [18], in assay [19] and in [20]. Also, the Potency in [7] and in assay [8] was > 46 µM (inactive) each time. Moreover, the Potency entry (in assay [10]; in assay [12]; in assay [13]; in [14]; in assay [21]; with Furin (Homo sapiens)) was “inactive” throughout. Also, the Potency entry in assay [22], in assay [23], in assay [24], in [3], in assay [25] and in [4] was “inactive” throughout. Moreover, the Potency entry in [26] is “inactive”.
